# Measured values published in PubChem BioAssay AID540259 (Broad Institute, 2011).
# Entries with a potency or affinity are not part of this list. The source made the active and inactive calls.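 Rule for the calls: active = cell killing, meaning signal decrease, with fitted half-maximal dose at or below ten times the top valid tested dose; inconclusive = poor fit, or flat curve with 30 to 70% signal loss; inactive = the rest.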
# Assay: HeLa cell cytotoxicity, dose response, cytotoxicity control for MITF activator project, CellTiter-Glo luminescence, cherry-pick samples (AID 540259)
# Details: HeLa viability, CellTiter-Glo ATP luminescence, 24 h; series mostly up to 35 µM
row,Structure (SMILES),outcome
1,Cc1ccc(/C=N/Nc2ccc(Cl)nn2)cc1,inactive
2,O=C(NCC1CC1)Nc1ccc(Cl)cc1,inactive
3,c1cnc(Nc2nc(-c3ccc4ccccc4c3)cs2)nc1,inactive
4,CSc1ccccc1OCc1cc(C(=O)N[C@H]2CCCCNC2=O)no1,inactive
5,COC(=O)Cc1ccc(NC(=O)c2ccc(C)c(C)c2)cc1,inactive
6,O=C(N/N=C/c1ccsc1)c1ccc2c(c1)OCO2,inactive
7,c1ccc2c(c1)NC1(CCCC1)n1c-2nc2ccccc21,inactive
8,O=C(O)c1ccc(-c2nc(-c3ccc(Cl)cc3)cs2)cc1,inactive
9,Cn1cc(Br)c(C(=O)N/N=C/c2cc3c(cc2Cl)OCO3)n1,inactive
10,COc1ccc(NC(=O)Nc2ccc(Br)cn2)cc1,inactive
11,Cc1nn(-c2ccccn2)c2c1-c1nc(N)ncc1CC2,inactive
12,Cc1ccn2cc(C(=O)Nc3nnc(C)s3)nc2c1,inactive
13,O=c1c2c(nc3cc(-c4ccc(Br)cc4)[nH]n13)CCCC2,inactive
14,Nc1ccc(-c2nnc(-c3ccc(N)cc3)o2)cc1,inactive
15,COc1c(C)cccc1C(=O)Nc1ccc(N2CCN(S(C)(=O)=O)CC2)cc1,inactive
16,C/C(=N/NC(=O)c1ccncc1)c1ccc(NC(=O)c2ccc(Cl)cc2Cl)cc1,inactive
17,COc1ccc(NC(=O)CCCn2c(=O)oc3ccccc32)cc1Cl,inactive
18,Clc1ccc(-n2nnc(-c3ncc[nH]3)n2)cc1Cl,inactive

row,Structure (SMILES),outcome
1,CCc1nnc(NS(=O)(=O)c2ccc(NC(=O)c3cccc(Cl)c3)cc2)s1,inactive
2,CC(C)C(=O)Nc1cccc(-c2cnc3ccccc3n2)c1,inactive
3,Cc1ccnc(NC(=O)C2CC(=O)N(Cc3ccccc3)C2)c1 (stereo unspecified),inactive
4,COc1ccc2sc(NCc3ccccc3)nc2c1,inactive
5,C=CCNC(=O)c1ccc2nc(Cc3ccc(OC)cc3)oc2c1,inactive
6,Clc1ccccc1OCc1nnc(-c2ccccc2Br)o1,inactive
7,COC(=O)c1ccc(N=NN2CCCCC2)cc1,inactive
8,Cn1c(NC(=O)CCC2CCCCC2)cc(=O)n(C)c1=O,inactive
9,N#Cc1c(-c2ccc(Cl)cc2)ccn2nc(C3CCCCC3)nc12,inactive
10,O=C(Cc1ccc(O)cc1)NC1CCCCCC1,inactive
11,CC(C)(C)c1csc(NC2=NS(=O)(=O)c3ccccc32)n1,inactive
12,COc1ccc(-c2cc(C(=O)Nc3ccccc3F)on2)cc1,inactive
13,Cc1ccsc1C(=O)OCc1nnc(-c2ccccc2)o1,inactive
14,COc1ccc(-n2nc(C(=O)NCC(=O)N3CCN(c4ccccc4)CC3)c3ccccc3c2=O)c(OC)c1,inactive
15,COC(=O)Cn1c(=NC(=O)c2ccc(Cl)s2)sc2cc(C)ccc21,inactive
16,Cc1nn(-c2ccc(N3CCCCC3)nn2)c(C)c1CCC(=O)Nc1cccc(F)c1,inactive
17,Cc1ccccc1-c1nc(Cc2ccccc2)no1,inactive
18,COc1ccc2cc(C(=O)NCCc3ccccc3)[nH]c2c1,inactive
